# Only some compounds are listed: those with a hit (about 1.7% of all), similar ones and a draw of the others.
# MIN6 prolif = MIN6 beta-cell proliferation induction | MIN6 cells proliferation, ATPlite luminescence, 48 h; cells starved in 0.2% serum; 100% = growth in 10% serum | proliferation, % at 10 µM | 330,000 tested, 0.29% active | AID 2380;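 active means compounds whose signal lies at least 3.5 SD above the mean of all wells on their plate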;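 further: 0% = DMSO-treated cells in low-serum medium and 100% = 10% serum control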
# V-ATPase pHluor = yeast V-ATPase proton transport regulation by pHLuorin; S. cerevisiae, pHLuorin cytosolic pH fluorescence; response, % at 10 µM; 350,000 tested, 0.37% active; AID 504577; in the data active means response mostly above about 7.3%, no sharp cut-off; inactive means mostly below about 5.4%; further: actives read high
# OPRM1-OPRD1 inv = inverse agonists of human mu-delta opioid receptor heterodimerization; P35372+P41143; cell-based MOR-DOR heterodimer luminescence, inverse agonism; inhibition, % at 9.3 µM; 340,000 tested, 0.21% active; in the data active means inhibition above about 22%, passing the limit was not always enough;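 further: 0% = cells with DMSO and 100% = wells without cells with DMSO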
# Target sequence (P35372 whole entry, looked up): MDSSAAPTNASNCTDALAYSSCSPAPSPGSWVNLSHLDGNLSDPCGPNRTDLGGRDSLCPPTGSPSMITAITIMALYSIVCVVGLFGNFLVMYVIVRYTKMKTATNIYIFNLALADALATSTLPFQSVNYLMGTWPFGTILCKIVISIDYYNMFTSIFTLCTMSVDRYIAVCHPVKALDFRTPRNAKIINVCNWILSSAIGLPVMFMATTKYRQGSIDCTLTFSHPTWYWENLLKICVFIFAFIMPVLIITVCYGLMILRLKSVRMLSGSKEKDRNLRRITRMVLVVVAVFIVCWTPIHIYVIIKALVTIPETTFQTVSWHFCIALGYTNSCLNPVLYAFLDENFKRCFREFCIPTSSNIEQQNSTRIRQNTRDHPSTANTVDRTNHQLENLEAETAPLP
# Target sequence (P41143 whole entry, looked up): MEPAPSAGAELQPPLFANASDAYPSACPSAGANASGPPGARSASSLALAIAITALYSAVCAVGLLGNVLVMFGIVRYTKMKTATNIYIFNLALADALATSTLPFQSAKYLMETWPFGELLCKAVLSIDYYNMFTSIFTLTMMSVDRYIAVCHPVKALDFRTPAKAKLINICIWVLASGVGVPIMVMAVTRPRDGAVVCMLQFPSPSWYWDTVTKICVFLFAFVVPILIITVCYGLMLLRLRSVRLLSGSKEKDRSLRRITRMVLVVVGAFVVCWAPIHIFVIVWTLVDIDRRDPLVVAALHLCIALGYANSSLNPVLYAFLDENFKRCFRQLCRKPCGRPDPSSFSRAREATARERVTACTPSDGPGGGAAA
# HTR5A ag ctr = HTR5A agonism, opioid heterodimer counter-screen; P47898; HTR5A agonist assay, luminescence, cell-based; activation, % at 9.3 µM; 340,000 tested, 0.61% active; in the data active means activation mostly above about 9.5%, no sharp cut-off; inactive means mostly below about 7.6%;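 further: 0% = cells with vehicle only and 100% = reference agonist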
# OPRM1-OPRD1 ag = agonists of human mu-delta opioid receptor heterodimerization; 340,000 tested, 0.3% active; cells, OPRM1-OPRD1 heterodimerization, luminescence; P35372+P41143; activation, % at 9.3 µM; in the data active means activation above about 18%;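 further: 0% = vehicle-treated cells and 100% = reference agonist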
# HTR5A inv ctr = inverse agonist of human HTR5A in OPRM1-OPRD1 counter-screen; HTR5A cell line, luminescence, inverse agonism; inhibition, % at 9.3 µM; 340,000 tested, 0.083% active; in the data active means inhibition mostly above about 23%, no sharp cut-off; inactive means mostly below about 18%;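 further: 0% = cells with DMSO and 100% = no-cell wells with DMSO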
# VATPase regulator = yeast V-ATPase proton transport regulation. shares compounds with V-ATPase pHluor. S. cerevisiae pHLuorin cytosolic pH. response, % at 10 µM. 980 tested, 2% active; in the data active means response above about 24%;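 further: plate controls were vehicle wells for no effect and positive control wells for full effect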
# * = called active by the depositor; . = no result given.
SMILES,MIN6 prolif,V-ATPase pHluor,OPRM1-OPRD1 inv,HTR5A ag ctr,OPRM1-OPRD1 ag,HTR5A inv ctr,VATPase regulator
CC1Oc2ccccc2N(CC(=O)c2cccc(Cl)c2)C1=O (stereo not drawn),0.8,8.0*,-10.5,-3.3,1.8,-27.1,3.2
C=CCNC(=O)/C(=C\c1ccc([N+](=O)[O-])cc1)NC(C)=O,-0.8,12.7*,-0.7,2.6,0.1,-5.9,0.8
O=C/C(=C\Nc1ccc(Br)cc1)c1nc2ccccc2o1,-2.0,8.9*,-3.3,-0.6,0.6,-6.3,0.5
COc1ccc(OC)c(CNC(=O)C2CCN(S(C)(=O)=O)CC2)c1,0.1,10.6*,16.1,-0.6,-3.0,-13.5,-1.2
Cc1ccc(C(=O)NNC(=S)NC(=O)c2ccco2)cc1,-2.7,2.1,17.0,2.0,-3.5,18.1,.
CCCCCC(=O)N1C[C@H](n2cc(-c3ccc(F)cc3)nn2)[C@@H](O)C[C@@H]1c1ccc(C)cc1,.,6.8*,.,.,.,.,-0.9
Cc1ccsc1C(=O)OCC(=O)NC1CCCCC1,.,1.8,.,.,.,.,.
O=C(O)c1cc(-c2ccc(Cl)c(Cl)c2)n(-c2ccc(F)cc2)n1,-2.4,12.5*,1.4,-1.3,-0.3,4.8,1.2
Cc1ccc(NC(=O)CN(C)C(=O)CSc2nnc(C(F)(F)F)n2C)cc1,-4.0,1.9,13.3,-0.3,-2.8,12.2,.
O=[N+]([O-])c1cc([N+](=O)[O-])c(N2CCCCCC2)cc1NCCO,1.5,8.3*,1.0,1.0,-0.2,28.6,-0.6
CCOc1ccccc1N1CC(C(=O)Nc2cc(Cl)ccc2C)CC1=O (stereo not drawn),0.4,2.9,12.1,-1.7,-1.9,-5.2,.
CC(=Nc1ccccc1)C1=C(O)C(Cc2cccc(F)c2)NC1=O (stereo not drawn),.,-1.5,.,.,.,.,.
COc1ccc(CNC(=O)c2ccc(CS(=O)(=O)c3ccc(C)cc3)o2)cc1,1.5,-0.6,-2.1,-4.0,0.4,5.4,.
COc1ccc(-c2c(-c3ccc(OC)c(F)c3)c3ccccc3n2C)cc1,-5.0,21.3*,1.3,0.8,-0.2,3.6,3.2
CCOC(=O)/C(C#N)=C1\C(=O)N(Cc2ccccc2)c2ccccc21,-4.3,10.4*,25.8,3.8,-5.2,-9.8,6.5
COc1cccc(S(=O)(=O)N(C)C[C@@H]2OCc3cnnn3CCCC(=O)N([C@H](C)CO)C[C@@H]2C)c1,.,7.5*,.,.,.,.,1.0
CSCCC(=O)N1CCC(CCC(=O)NC2CC2)CC1,3.1,-2.8,-0.1,-0.2,0.0,9.7,.
Cc1ccc(S(=O)(=O)n2cnc(C)c2)cc1,-1.5,13.4*,2.3,11.1,-0.5,-41.0,1.4
CCN(CC)C(=O)CNC(=O)Cc1ccc(Cl)cc1,1.3,9.5*,12.1,-1.1,-2.4,-17.6,2.4
Cc1ccc(/C=N/NC(=O)c2nnn(-c3nonc3N)c2CSc2ccccc2)s1,-1.9,8.1*,-3.3,1.1,0.6,3.4,-3.5
Cc1c(C(=O)O)sc(=S)n1-c1ccc(Cl)cc1,1.5,2.4,21.4,0.3,-3.6,5.0,0.1
O=C(NCC1CCCO1)c1sc2cc(Cl)ccc2c1Cl (stereo not drawn),0.0,-1.4,-3.8,0.6,0.6,-0.4,.
Cc1ccc(C2=N/C(=C\c3c(C)nn(-c4ccccc4)c3N3CCCC3)C(=O)O2)cc1,-2.4,70.5*,0.8,0.1,-0.1,0.2,-5.9
C=CCCCCCCCCC(=O)NNC1CC(=O)N(c2ccccc2)C1=O (stereo not drawn),-2.7,4.9,1.7,-1.9,-0.3,4.8,.
Cc1cc(NC(=O)CSc2nccn2-c2cccc(Cl)c2)no1,0.0,-0.3,12.4,1.4,-2.4,7.5,.
SMILES,MIN6 prolif,V-ATPase pHluor,OPRM1-OPRD1 inv,HTR5A ag ctr,OPRM1-OPRD1 ag,HTR5A inv ctr,VATPase regulator
Fc1ccc(C2CCCN2Cc2nc(Cc3ccccc3)no2)cc1 (stereo not drawn),-1.6,-2.5,-7.9,1.0,1.5,14.1,.
O=c1[nH]c2ccccc2cc1-c1nnn(-c2ccc(F)cc2)n1,-7.0,0.0,-2.3,0.1,0.4,-1.7,.
COc1cc(/C=N/NC(=O)/C(=C\c2ccc([N+](=O)[O-])cc2)NC(=O)c2ccccc2)cc(OC)c1O,-2.1,-2.7,-15.2,1.5,2.6,-0.4,.
CCOc1ccc(N(CC(=O)N2CCCC2)S(=O)(=O)c2ccc(Cl)cc2)cc1,-1.1,1.7,3.8,-0.8,-0.7,2.0,.
COc1cc(C(=O)NNC(=O)c2cc(C)[nH]n2)cc(OC)c1OC,0.5,-1.3,-3.9,-2.6,0.8,7.2,.
CSc1ncccc1C(=O)N1CCN(S(=O)(=O)c2ccc3ccccc3c2)CC1,-0.8,10.3*,17.0,2.2,-4.4,4.7,0.8
NC(=O)C1CC12c1ccccc1-c1ccccc12 (stereo not drawn),-1.9,0.6,16.9,7.1,-3.1,-27.8,.
COc1ccccc1C(=O)NC(CCSC)C(=O)NNC(=O)c1ccccc1O (stereo not drawn),-3.9,-1.2,7.6,0.3,-1.9,-0.8,.
CC(C)[C@H](NC(=O)c1ccc(F)cc1)C(=O)NC1=NCCS1,-2.1,-1.6,-8.8,2.6,1.9,-6.7,-0.5
CCOc1ccccc1NC(=O)NNC(=O)c1ccc2ccccc2c1,0.3,12.9*,-1.5,-1.2,0.3,25.2,2.1
COc1ccc(Nc2nc3ccccc3n3nnnc23)cc1,6.2,-1.0,-14.9,2.1,2.8,-10.9,.
COc1ccc(-c2cc(C#N)nc(N3CCN(C)CC3)n2)cc1,-2.9,0.0,-9.7,-4.5,1.4,12.5,.
COc1cccc(OCC(=O)NNC(=O)Cc2cccs2)c1,-1.6,14.0*,9.4,2.1,-1.7,-42.0,-0.4
Nc1cnn(C2OC(CO)C(O)C2O)c(=O)n1 (stereo not drawn),0.0,7.8*,11.1,3.3,-2.2,8.0,3.0
COc1cc(C(=O)NCCOc2cccc3cccnc23)cc(OC)c1OC,0.3,15.3*,2.5,-1.3,-0.5,2.1,-0.6
CC(C(=O)N1CCOCC1)N1C(=O)c2cccc3cccc(c23)C1=O (stereo not drawn),3.5,-0.2,5.8,1.9,-0.8,-3.7,.
O=C1NC(=S)N/C1=C/c1cccc2ccccc12,-2.6,9.1*,6.1,-1.8,-1.4,6.3,-10.4
O=C(CSc1nccc(=O)[nH]1)NC1CCCCCC1,3.5,-3.3,11.1,-2.3,-2.1,9.1,.
COc1ccc(/C=C2\CCn3c2nc2cc(C(=O)O)ccc2c3=O)cc1O,-0.7,10.4*,14.7,1.7,-2.5,-4.6,2.1
COc1ccc(CCNC(=O)C2CCC(=O)N(CC3CCCCC3)C2)cc1 (stereo not drawn),-0.6,-1.5,7.1,0.4,-1.4,1.9,.
